Measurements as given in PubChem BioAssay (NCATS).
Records with an inconclusive call do not appear. Entries that show only a call come without a potency. The source made the active and inactive calls. The call rests on the fitted dose curve; in most records, active means well fitted inhibition curve with a large enough effect; inconclusive means small, poorly fitted or top-dose-only effect; inactive means flat fitted curve, though single readings scatter.

molecular target: Glutathione peroxidase 1 (Homo sapiens) (UniProt P07203); assay: Primary qHTS Assay for Inhibitors of Recombinant Selenoprotein Glutathione Peroxidase 1 (GPX1) (AID 1845191); conditions: recombinant GPX1, GR-coupled NADPH fluorescence, 15 min; series mostly up to 48.8 µM; further: nearly all actives have a fitted effect of over 65% in size
Sequence (P07203 whole entry, looked up): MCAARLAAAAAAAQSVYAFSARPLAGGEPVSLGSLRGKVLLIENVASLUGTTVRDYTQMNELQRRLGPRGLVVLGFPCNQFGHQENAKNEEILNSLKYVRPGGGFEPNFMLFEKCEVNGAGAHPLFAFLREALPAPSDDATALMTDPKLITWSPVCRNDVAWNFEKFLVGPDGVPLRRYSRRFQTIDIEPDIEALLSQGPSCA
Method in brief: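 GPX1 10 nM, GR 100 nM, GSH 1 mM, NADPH 0.5 mM, CHP 0.5 mM (final). 30-min cpd preincubation, RT. Ex340/Em450 read t=0, t=15 min.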

Structure (SMILES)	outcome	Potency
C[C@@H]1O[C@@H](O[C@H]2[C@H](O)[C@@H](O)[C@H](OC[C@H]3O[C@@H](OC(=O)[C@]45CCC(C)(C)C[C@H]4C4=CCC6[C@@]7(C)C[C@H](O)[C@H](O[C@@H]8O[C@H](CO)[C@@H](O)[C@H](O)[C@H]8O)[C@@](C)(C(=O)O)C7CC[C@@]6(C)[C@]4(C)CC5)[C@H](O[C@@H]4O[C@H](CO)[C@@H](O)[C@H](O)[C@H]4O)[C@@H](O)[C@@H]3O)O[C@@H]2CO)[C@H](O)[C@H](O)[C@H]1O (stereo not given in full)	inactive [at 9.52 µM]	–
NC1CCC(N[C@@H]2C[C@H]2c2ccccc2)CC1 (stereo not given in full)	–	inactive
O=C(O[C@H]1[C@@H]2C=CO[C@@H](O[C@@H]3O[C@H](CO)[C@@H](O)[C@H](O)[C@H]3O)[C@@H]2[C@@]2(CO)O[C@@H]12)c1ccc(O)cc1	–	inactive
C/C=C/C=C/C=C/C(=O)O[C@@H]1C=C(CO)C(O)(C(=O)O)[C@@]2(C)CCCC(C)(C)[C@H]12 (stereo not given in full)	–	inactive
O=C(NC[C@H](O)CN1CCc2ccccc2C1)c1cc(NC2COC2)ncn1	–	inactive
OC[C@H]1O[C@@H](Oc2cc(O)cc(-c3cc4ccc(O)cc4o3)c2)[C@H](O)[C@@H](O)[C@@H]1O	–	inactive
COc1cc(C(O)C(CO)Oc2ccc(CCCO[C@@H]3O[C@@H](C)[C@H](O)[C@@H](O)[C@H]3O)cc2OC)ccc1O (stereo not given in full)	–	inactive
CC(=O)N[C@H]1CCN(c2ccc(C3=NOC(CN[S+](=O)([O-])C(C)C)C3)cc2F)C1 (stereo not given in full)	–	inactive
CCC(C)C(=O)O[C@@H]1[C@@H](O)[C@@H](O[C@H]2O[C@H](CO)[C@@H](O)[C@H](O)[C@H]2O)O[C@H](CO)[C@H]1O (stereo not given in full)	–	inactive

molecular target: Phospholipid hydroperoxide glutathione peroxidase GPX4 (Homo sapiens) (UniProt P36969); assay: Primary qHTS Assay for Inhibitors of Recombinant Selenoprotein Glutathione Peroxidase 4 (GPX4) (AID 1845192); conditions: recombinant GPX4, GR-coupled NADPH fluorescence, 15 min; series mostly up to 50 µM; further: nearly all actives have a fitted effect of over 65% in size; further: potency means the concentration at half of the fitted maximal effect
Sequence (P36969 whole entry, looked up): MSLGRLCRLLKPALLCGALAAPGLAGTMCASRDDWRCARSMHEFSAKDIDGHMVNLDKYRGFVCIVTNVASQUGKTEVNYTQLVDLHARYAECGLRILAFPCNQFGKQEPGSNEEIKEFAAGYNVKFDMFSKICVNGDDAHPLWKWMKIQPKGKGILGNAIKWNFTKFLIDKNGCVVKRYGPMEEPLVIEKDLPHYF
Method in brief: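 qHTS, GR-coupled: GPX4 200 nM + cpd 30 min RT → GSH 1 mM, NADPH 0.5 mM, GR 100 nM → CHP 0.5 mM start; fluor 340/450 at t0 and t15 min; no-enzyme wells as control.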

Structure (SMILES)	Potency
CCOc1c2c(c(OCC)c3ccccc13)C(=O)N(c1ccc(CC(=O)NS(=O)(=O)c3ccccc3)cc1)C2	inactive
C/C=C(/C)C(=O)O[C@H]1C=C(C)C[C@H](OC(=O)c2ccc(O)cc2)C2[C@](O)(C(C)C)CC[C@@]21C (stereo not given in full)	inactive
CC[C@@H](c1ccc(F)c(F)c1)n1c(C(=O)OC)c(-c2ccno2)[nH]c1=S	inactive
CC1C/C=C/C=C\CCCCC(O)C/C=C/C(=O)O1 (stereo not given)	inactive
CC(NCc1ccc(OCc2cccc(F)c2)cc1)C(N)=O (stereo not given)	inactive
O=C1CSC2(CCN(CCCN3c4ccccc4Sc4ccc(Cl)cc43)CC2)N1	inactive
CCC[C@@H]1C[C@@H](C(=O)N[C@H](C(C)Cl)[C@H]2O[C@H](SC)[C@H](O)[C@@H](O)[C@H]2O)N(C)C1 (stereo not given in full)	inactive
Nc1nc(CC(=O)Nc2ccc(CCNCC(O)c3ccccc3)cc2)cs1 (stereo not given)	inactive
c1ccc(Nc2nc3c(s2)CCCc2[nH]ncc2-3)nc1	inactive
Cc1ccc2c(c1)C=Cc1cc(C)ccc1C2c1cn(Cc2ccc(C(=O)Nc3nn[nH]n3)o2)c(=O)[nH]c1=S	inactive
N#CC1C(=O)Nc2scc(-c3ccc(-c4ccccc4O)cc3)c2C1=O (stereo not given)	inactive
C#Cc1cnc2[nH]c(=O)n(C(CC)CC)c2n1	18 µM (active)
CCOC(=O)[C@H](CCc1ccccc1)N[C@@H](C)C(=O)N1C2CCCCC2C[C@H]1C(=O)O (stereo not given in full)	inactive
C[C@]12CCC(=O)C=C1CC[C@@H]1[C@@H]2[C@@H](O)C[C@@]2(C)[C@H]1CC[C@]2(O)C(=O)COP(=O)(O)O	6.31 µM (active)
COC1C=C([C@@H]2CC=C3[C@@]4(C)C(CC[C@]32C)[C@@]2(C)C=CC(=O)C(C)(C)C2C[C@H]4OC(C)=O)C(=O)O1 (stereo not given in full)	inactive
CC(C)c1nc(N(C)S(C)(=O)=O)nc(-c2ccc(F)cc2)c1/C=C/[C@@H](O)C[C@@H](O)CC(=O)O	inactive
CC(C)(C)NCC(O)COc1cccc2c1CCCC2=O (stereo not given)	inactive
Cn1c(=O)cc(N2CCCC(N)C2)n(Cc2ccccc2C#N)c1=O (stereo not given)	inactive
CCC[C@@H]1C[C@@H](C(=O)N[C@@H]([C@H]2O[C@H](SC)[C@H](O)[C@@H](O)[C@@H]2O)[C@@H](C)O)N(C)C1	inactive
CC[C@@]1(O)C(=O)OCc2c1cc1n(c2=O)Cc2cc3c([N+](=O)[O-])cccc3nc2-1	35.5 µM (active)
Cc1nnc(C(C)C)n1C1CC2CCC(C1)N2CCC(NC(=O)C1CCC(F)(F)CC1)c1ccccc1 (stereo not given)	inactive
COC(=O)[C@@H]1C2CC3c4[nH]c5ccccc5c4CCN3CC2CC[C@@H]1O (stereo not given in full)	inactive
C[C@@H]1C/C=C/C=C\C=C\C=C\[C@H](O[C@@H]2O[C@H](C)[C@@H](O)[C@H](N)[C@@H]2O)C[C@@H]2O[C@](O)(C[C@@H](O)C[C@H]3O[C@@H]3/C=C/C(=O)O1)C[C@H](O)[C@H]2C(=O)O	inactive
CC(=O)Oc1cc2c(s1)CCN([C@H](C(=O)C1CC1)c1ccccc1F)C2	inactive
O=C(O)c1cc(=O)c2c3nc4ccccc4oc-3cc(=O)c2[nH]1	7.94 µM (active)

molecular target: Luciferin 4-monooxygenase (Photinus pyralis) (UniProt P08659); assay: Primary firefly luciferase (FLuc) qHTS assay for identification of artifact compounds. (AID 1845220); conditions: purified firefly luciferase, luminescence, 5 min; series mostly up to 54.1 µM; further: nearly all actives have a fitted effect of over 60% in size; further: potency means the concentration at half of the fitted maximal effect
Method in brief: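 qHTS, 15 min compound preincubation with substrate (10 uM luciferin, 10 uM ATP) at RT, then 10 nM FLuc; 5 min; luminescence; % inhibition vs no-enzyme/DMSO controls, 4-parameter Hill fit.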

Structure (SMILES)	Potency
CCOc1c2c(c(OCC)c3ccccc13)C(=O)N(c1ccc(CC(=O)NS(=O)(=O)c3ccccc3)cc1)C2	inactive
C/C=C(/C)C(=O)O[C@H]1C=C(C)C[C@H](OC(=O)c2ccc(O)cc2)C2[C@](O)(C(C)C)CC[C@@]21C (stereo not given in full)	inactive
CC[C@@H](c1ccc(F)c(F)c1)n1c(C(=O)OC)c(-c2ccno2)[nH]c1=S	inactive
O=C(O)C[C@@H](NC(=O)c1cc(-c2ccc(-c3ccncc3)cc2)cs1)c1ccccc1	6.75 µM (active)
COc1cccc(-n2nc(C(=O)O)cc2-c2ccc(C3CCCCC3)c(Cl)c2)c1	inactive
CC1C/C=C/C=C\CCCCC(O)C/C=C/C(=O)O1 (stereo not given)	inactive
O=C(O)c1cnn(-c2nc3cc(OC(F)(F)F)c(Cl)cc3[nH]2)c1	3.01 µM (active)
CC(NCc1ccc(OCc2cccc(F)c2)cc1)C(N)=O (stereo not given)	inactive
CCC[C@@H]1C[C@@H](C(=O)N[C@H](C(C)Cl)[C@H]2O[C@H](SC)[C@H](O)[C@@H](O)[C@H]2O)N(C)C1 (stereo not given in full)	inactive
Nc1nc(CC(=O)Nc2ccc(CCNCC(O)c3ccccc3)cc2)cs1 (stereo not given)	inactive
Cc1ccc2c(c1)C=Cc1cc(C)ccc1C2c1cn(Cc2ccc(C(=O)Nc3nn[nH]n3)o2)c(=O)[nH]c1=S	inactive
O=C(O[C@H]1[C@@H]2C=CO[C@@H](O[C@@H]3O[C@H](CO)[C@@H](O)[C@H](O)[C@H]3O)[C@@H]2[C@@]2(CO)O[C@@H]12)c1ccc(O)cc1	inactive
N#CC1C(=O)Nc2scc(-c3ccc(-c4ccccc4O)cc3)c2C1=O (stereo not given)	inactive
C#Cc1cnc2[nH]c(=O)n(C(CC)CC)c2n1	inactive
CCOC(=O)[C@H](CCc1ccccc1)N[C@@H](C)C(=O)N1C2CCCCC2C[C@H]1C(=O)O (stereo not given in full)	inactive
COC1C=C([C@@H]2CC=C3[C@@]4(C)C(CC[C@]32C)[C@@]2(C)C=CC(=O)C(C)(C)C2C[C@H]4OC(C)=O)C(=O)O1 (stereo not given in full)	inactive
CC(C)(C)NCC(O)COc1cccc2c1CCCC2=O (stereo not given)	inactive
Cn1c(=O)cc(N2CCCC(N)C2)n(Cc2ccccc2C#N)c1=O (stereo not given)	inactive
CCC[C@@H]1C[C@@H](C(=O)N[C@@H]([C@H]2O[C@H](SC)[C@H](O)[C@@H](O)[C@@H]2O)[C@@H](C)O)N(C)C1	inactive
Cc1nnc(C(C)C)n1C1CC2CCC(C1)N2CCC(NC(=O)C1CCC(F)(F)CC1)c1ccccc1 (stereo not given)	inactive
COC(=O)[C@@H]1C2CC3c4[nH]c5ccccc5c4CCN3CC2CC[C@@H]1O (stereo not given in full)	inactive
C[C@@H]1C/C=C/C=C\C=C\C=C\[C@H](O[C@@H]2O[C@H](C)[C@@H](O)[C@H](N)[C@@H]2O)C[C@@H]2O[C@](O)(C[C@@H](O)C[C@H]3O[C@@H]3/C=C/C(=O)O1)C[C@H](O)[C@H]2C(=O)O	inactive
CC(=O)Oc1cc2c(s1)CCN([C@H](C(=O)C1CC1)c1ccccc1F)C2	inactive
COc1cc(C(O)C(CO)Oc2ccc(CCCO[C@@H]3O[C@@H](C)[C@H](O)[C@@H](O)[C@H]3O)cc2OC)ccc1O (stereo not given in full)	inactive
CC(=O)N[C@H]1CCN(c2ccc(C3=NOC(CN[S+](=O)([O-])C(C)C)C3)cc2F)C1 (stereo not given in full)	inactive
CCC(C)C(=O)O[C@@H]1[C@@H](O)[C@@H](O[C@H]2O[C@H](CO)[C@@H](O)[C@H](O)[C@H]2O)O[C@H](CO)[C@H]1O (stereo not given in full)	inactive
